This is part of a sample that, as a whole, favours compounds with a hit. Of some 83,000 tested, about 20% had one in any assay.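 Note: values are percent growth. 100 is the growth of untreated cells, values between 100 and 0 indicate rising inhibition; between -100 and 0 indicates cell death.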 Values without a mark were called inactive. Calls of active or inactive are those of the source. Rule for the calls: active = growth percent below 10; inactive = the rest.

The first assay relates to OVCAR-8 ovarian. The assay is described as follows: NCI-60 one-dose screen, 48 h (100 = growth as untreated, 0 = no growth, -100 = all killed). The conditions noted are these: 10 µM.
As for `Cc1ccc(NCC(=O)Nn2c(COc3ccccc3)nc3ccccc3c2=O)cc1`, the growth is 60.1%. Still for that read-out and setting: next, `CO[C@@H]1CSSC1Cn1nc(-c2ccc(Oc3ccccc3)cc2)c2c(N)ncnc21` (some centres undefined): 75.5%. `COc1cc(Cn2c(C(F)(F)F)cc3c(Cl)ncnc32)ccn1`: the growth is -16% (active). Same read-out and setting: for `COc1ccc(/C(C)=N/N=C2C(=O)N(C)c3ccc(Br)cc32)cc1S(N)(=O)=O` the value was 27.4%; for `N#Cc1c(-c2ccc(F)cc2)nc(SCc2ccc(F)cc2)nc1N1CCOCC1`, 54.8%; for `S=c1nc(-c2ccccc2)cc(-c2cc3ccccc3nc2Cl)[nH]1`, 76.1%. Regarding `C=C(C)[C@@H]1CC[C@]2(C(=O)OC)CC[C@]3(C)[C@H](CC[C@@H]4[C@@]5(C)CC[C@H](N)C(C)(C)[C@@H]5CC[C@]43C)[C@@H]12`, the growth was -77.4% (active). Same read-out and setting: for `O=C(c1ccc(O)cc1)C1[C@H](c2ccccc2Br)[C@@H](c2ccccc2)NC12C(=O)Nc1ccc(Cl)cc12` (some centres undefined) the value was 4.97% (active); for `CC[C@@]1(O)C(=O)OCc2c1cc1n(c2=O)Cc2c-1nc1cc(F)c(C)c3c1c2[C@@H](N)CC3`, -38.3% (active).

The next assay concerns OVCAR-5 ovarian. The assay is described as above. As to conditions: 10 µM.
Regarding `CC(=O)Nc1nc(-c2ccc(N3CCN(C)CC3)c(NS(=O)(=O)c3cccc4c(N(C)C)cccc34)c2)cs1`, the growth was 83.4%.

As to `CN1CCN(Cc2ccc(C(=O)Nc3cccc(Nc4ccc5cc(O)ccc5n4)c3)cc2C(F)(F)F)CC1`, the growth is -25% (active). `O=C(c1ccc(O)cc1)C1[C@H](c2ccccc2Br)[C@@H](c2ccccc2)NC12C(=O)Nc1ccc(Br)cc12` (some centres undefined): the growth was 64.1%. Still for that read-out and setting: next, `Brc1ccc(/C=N/Nc2ncnc3sc4c(c23)CCN(Cc2ccccc2)C4)cc1`: 99.9%; `O=C(c1ccc(O)cc1)C1[C@H](c2ccc(Br)cc2)[C@@H](c2ccccc2)NC12C(=O)Nc1ccccc12` (some centres undefined): 58.7%. On the same count and under the same terms, next, `O=c1[nH][nH]c(Nc2ccccc2)c1N=Nc1ccc(F)cc1`: 112%; `Cc1ccc(-c2nc3ccc(C(=O)N=Nc4c(O)[nH]c5ccc(Cl)cc45)cc3[nH]2)cc1`: 18.2%. Same read-out and setting: next, `COc1ccc(C(=O)Nc2ccc(-c3ccc4c(c3)NC(=O)/C4=C\c3ccc[nH]3)cc2)cc1`: 51.8%; `CNCc1cccc2c1OCCCCCC[C@@](C)(O)CC1(CC1)S(=O)(=O)c1ccc(cc1)-c1cnc(N)c(n1)C(=O)N2`: -89.7% (active). Regarding `COc1cccc2nc(Nc3ccc(F)c(NC(=O)c4ccc(CN5CCN(C)CC5)c(C(F)(F)F)c4)c3)ccc12`, the growth was 72.5%.

For the molecule `CCOC(=O)C1NN(c2ccc(S(N)(=O)=O)cc2)c2nc3nc(-c4cccs4)cc(-c4cccs4)c3c(=O)n21` (centres undefined), the growth was 100%. The same measure, in the same setting: next, `O=C1Nc2cc(Cl)ccc2/C1=C/c1cccc(OCc2ccc(Br)cc2F)c1`: 30.2%; `O=C(c1ccc(Cl)cc1)C1[C@H](c2ccccc2Br)[C@@H](c2ccccc2)NC12C(=O)Nc1ccc(Br)cc12` (some centres undefined): 19.2%; `O=c1[nH]n(C(=S)N/N=C/c2ccc(F)cc2)c(=O)c2ccccc12`: 91.2%. The same measure, in the same setting: for `CC1(C)CC[C@]2(C(=O)O)CC[C@]3(C)C(=CC[C@@H]4[C@@]5(C)C/C(=C/c6ccncc6)[C@H](O)C(C)(C)[C@@H]5CC[C@]43C)[C@@H]2C1` the value was 67.6%. Still for that read-out and setting: next, `CC1(C)CC[C@]23CC[C@]4(C)[C@H](CC[C@@H]5[C@@]6(C)CC[C@H](N)C(C)(C)[C@@H]6CC[C@]54C)[C@H]2[C@H]1OC3=O`: -99.9% (active); `C#CCNC(=O)[C@]12CCC(C)(C)C[C@H]1C1=CC[C@@H]3[C@@](C)(CCC#N)[C@H](C(=C)C)CC[C@@]3(C)[C@]1(C)CC2`: 77.4%. As for `COC1CC(Cn2cc(COc3ccc4ccc(=O)oc4c3)nn2)C(OCc2ccccc2)C(OCc2ccccc2)C1OCc1ccccc1` (centres undefined), the growth was 111%. Same read-out and setting: for `Cc1cccc2cc(-c3cc(-c4ccccc4)nc(=O)[nH]3)c(Cl)nc12` the value was 93%. Consider `Cc1ccc(CSc2nc(-c3ccc(F)cc3)c(C#N)c(=O)[nH]2)cc1`, for which the growth is 99%. Turning to `O=C1Nc2cc(-c3ccc(NC(=O)c4cccc([N+](=O)[O-])c4)cc3)ccc2/C1=C/c1ccc[nH]1`, the growth is 99.6%. The same measure, in the same setting: for `C=C(C)[C@@H]1CC[C@]2(COP(=O)(OCC)OCC)CC[C@]3(C)[C@H](CC[C@@H]4[C@@](C)(CCCN)[C@H](C(=C)C)CC[C@]43C)[C@@H]12` the value was 43.2%. The same measure, in the same setting: for `O=C(CS(=O)(=O)c1oc(-c2ccc(Cl)cc2)nc1S(=O)(=O)c1ccc(Cl)cc1)N1CCOCC1` the value was 38.3%; for `CN1CCN(c2ccc(Nc3nc(NCCCNC(=O)c4ccc(Cl)cc4)c4sccc4n3)cc2)CC1`, 90.8%. Turning to `CN1CCN(c2ccc(Nc3nc(NCCNC(=O)c4ccc(C(F)(F)F)cc4)c4sccc4n3)cc2)CC1`, the growth was 42.3%. For the molecule `O=C(NCCCCC(c1ccc(F)cc1)c1ccc(F)cc1)NCCCc1cccnc1`, the growth is 27.9%.

For the molecule `O=C(c1ccc(Cl)cc1)C1[C@H](c2ccc(Br)cc2)[C@@H](c2ccccc2)NC12C(=O)Nc1ccc(Br)cc12` (some centres undefined), the growth is -91.2% (active). Still for that read-out and setting: for `COc1ccc2[nH]c(O)c(N=NC(=O)COc3ccc(NC(=O)Nc4ccc(Cl)cc4)cc3)c2c1` the value was 48%; for `CONC[C@]1(C)C=C2C(=O)[C@](C)(O)C3(CC3)C(C)=C2[C@H]1O`, -44.2% (active); for `COC[C@@H](CC(C)C)N=C1NC(=O)/C(=C/c2ccc3ncoc3c2)N1`, -11.6% (active). On to `O=C(c1ccc(Cl)cc1)C1[C@H](c2ccccc2Br)[C@@H](c2ccccc2)NC12C(=O)Nc1ccccc12` (some centres undefined), for which the growth was 4.22% (active). The same measure, in the same setting: for `Cc1ccc(NCC(=O)Nn2c(COc3ccccc3)nc3ccccc3c2=O)cc1` the value was 92.3%; for `CO[C@@H]1CSSC1Cn1nc(-c2ccc(Oc3ccccc3)cc2)c2c(N)ncnc21` (some centres undefined), 62.5%. On the same count and under the same terms, next, `COc1cc(Cn2c(C(F)(F)F)cc3c(Cl)ncnc32)ccn1`: 93.7%; `COc1ccc(/C(C)=N/N=C2C(=O)N(C)c3ccc(Br)cc32)cc1S(N)(=O)=O`: 81.4%.

`N#Cc1c(-c2ccc(F)cc2)nc(SCc2ccc(F)cc2)nc1N1CCOCC1`: the growth was 83.1%. Still for that read-out and setting: for `S=c1nc(-c2ccccc2)cc(-c2cc3ccccc3nc2Cl)[nH]1` the value was 110%. Same read-out and setting: next, `C=C(C)[C@@H]1CC[C@]2(C(=O)OC)CC[C@]3(C)[C@H](CC[C@@H]4[C@@]5(C)CC[C@H](N)C(C)(C)[C@@H]5CC[C@]43C)[C@@H]12`: -100% (active). Turning to `O=C(c1ccc(O)cc1)C1[C@H](c2ccccc2Br)[C@@H](c2ccccc2)NC12C(=O)Nc1ccc(Cl)cc12` (some centres undefined), the growth is -2.71% (active). For `CC[C@@]1(O)C(=O)OCc2c1cc1n(c2=O)Cc2c-1nc1cc(F)c(C)c3c1c2[C@@H](N)CC3`, the growth is -12.5% (active).

The record behind these values is PubChem BioAssay (NCI).
